This assay deals with MDA-MB-468 breast. Nature of the assay: NCI-60 one-dose screen, 48 h (100 = growth as untreated, 0 = no growth, -100 = all killed).

The panel holds about 83,000 compounds, 20% with a hit somewhere; the sample as a whole holds those more often.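 Results are percent growth after 48 hours of single-concentration exposure. 100 means growth as in untreated cells, lower positive values show inhibition; negative values down to -100 show cell death.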 Values without a mark were called inactive. The source made the active and inactive calls. How the source made its calls: active means growth percent below 10; inactive means the rest.

With `Cc1cnc(C=O)c2cccc([N+](=O)[O-])c12`, the growth (10 µM unless noted) was 89.7%.

Regarding `Nc1cc(F)ccc1NC(=O)c1ccc(NC(=O)C/C=C/c2cccnc2)cn1`, the growth (10 µM unless noted) was -27.4% (active).

Turning to `C#Cc1ccc(-n2c(/C=C/c3cc(OC)cc(OC)c3)nc3ncccc3c2=O)cc1`, the growth (10 µM unless noted) is 37.4%.

Take `CNC(=O)c1cc(Oc2ccc3nc(NC(=O)c4cccc(C(F)(F)F)c4)sc3c2)ccn1`: the growth (10 µM unless noted) is 106%.

As for `COc1ccc(-c2nnc(SCC(=O)Nc3ccc(C(=O)/C=C/c4ccccc4)cc3)n2-c2ccccc2)cc1OC`, under “10 µM unless noted”, the growth is 94.8%.

Regarding `Cc1ccc(N=NC2C(=O)N(c3ccc(Cl)cc3)N(c3ccc(Cl)cc3)C2=O)cc1`, the growth (10 µM unless noted) is 107%.

Turning to `O=C(O)CSc1ccc(NCc2oc(CO)cc(=O)c2O)cc1`, where the note is “10 µM unless noted”, the growth was 108%.

For the compound `C/C=C(/C)C(=O)O[C@@H]1CC(C)(C)CC2C34OC(=O)[C@@]21CC[C@@]3(C)[C@]1(C)CCC2C(C)(C)C(=O)CC[C@]2(C)C1C[C@@H]4Cl` (stereo partly drawn), the growth (10 µM unless noted) is 80.5%.

Regarding `Oc1c(I)cc(I)cc1CN(Cc1ccccn1)Cc1ccccn1`, the growth (10 µM unless noted) is 8.74% (active).

For the compound `Clc1ccccc1-c1cnn2cc(-c3ccccc3)cnc12`, the growth (10 µM unless noted) was 90.8%.

On to `CC(=O)NNC(=S)/N=C\C(C(=O)c1ccccc1)=C(/O)c1ccccc1`, for which the growth (10 µM unless noted) is 114%.

In the case of `CCCCN(CC)CCCCCCCCCCN1CCCc2cc(OC)ccc21`, for the setting “10 µM unless noted”, the growth was 40.8%.

With `C/C(=N/NC(=O)Cn1c2ccccc2c2ccncc21)c1cccs1`, under “10 µM unless noted”, the growth is 105%.

With `Cc1n(Cc2ccc3ccccc3n2)cc[n+]1Cc1ccc2ccccc2n1`, the growth (10 µM unless noted) is 8.07% (active).

`COc1ccc(/C(N)=N/C(N)=N/c2nc3ccccc3s2)cc1`: the growth (10 µM unless noted) is 24.3%.

Take `COc1cc2oc(-c3cccc(N)c3)cc(=O)c2c(OC)c1OC`: the growth (10 µM unless noted) is 99.9%.

On to `c1ccc(-c2nnn(-c3ccccc3)n2)cc1`, for which the growth (10 µM unless noted) is 111%.

On to `NS(=O)(=O)c1ccc(Nc2nc(SCC(=O)c3ccc(Cl)cc3)nc3ccccc23)cc1`, for which, under “10 µM unless noted”, the growth was 82.4%.

Regarding `Cn1cc(-c2nn3c(=O)cc(-c4ccccc4)nc3s2)c2cc(F)ccc21`, the growth (10 µM unless noted) is 38.9%.

`COC(=O)[C@H](Cc1cn(C)cn1)NC(=O)[C@H](Cc1c[nH]c2ccccc12)NC(=O)Nc1cc(C(F)(F)F)cc(C(F)(F)F)c1`: the growth (10 µM unless noted) was -75.7% [100 µM] (active).

In the case of `O=CCCCOCc1ccccc1`, the growth (10 µM unless noted) is 112%.

In the case of `C[C@@H](Oc1cc(-c2cnn(C3CC4(CCNCC4)C3)c2)cnc1N)c1c(F)ccc(Cl)c1Cl`, the growth (10 µM unless noted) was -53.3% (active).

For `CN1CCN(CCCOc2ccc3ncnc(Nc4ccc(OCc5cccc(F)c5)c(Cl)c4)c3c2)CC1`, the growth (10 µM unless noted) was -63.1% (active).

`CCCCCCCCCC(C)NC(=O)CCl` (stereo not drawn): the growth (10 µM unless noted) is 95.4%.

Regarding `Cc1ccc(-c2nc(N3CCN(C(=O)c4ccc(OC(F)(F)F)cc4)CC3)c3ccccc3n2)cc1`, the growth (10 µM unless noted) was 93.8%.

Regarding `COc1ccc(/C=C/C(=O)c2ccc(B(O)O)cc2)cc1O`, where the note is “10 µM unless noted”, the growth was 66.8%.

For `CCC12CCC3c4ccc(O)cc4CCC3C1CC(O)C2O` (stereo not drawn), for the setting “10 µM unless noted”, the growth was 58.4%.

For the compound `O=C(/C=C/C12c3ccccc3C(c3ccccc31)C1C(=O)NC(=O)C12)c1ccc(F)cc1` (stereo not drawn), for the setting “10 µM unless noted”, the growth was -25% (active).

`Cc1noc(C)c1-c1cc(O)cc(C(O)c2ccccc2)c1` (stereo not drawn): the growth (10 µM unless noted) is 24.9%.

As to `Nc1ccn(C2O[C@H](CO)[C@@H](O)[C@H]2O)c(=O)n1` (stereo partly drawn), the growth (10 µM unless noted) was 96.8%.

With `COc1cc(OCc2cccc(-c3ccc(C(O)c4nccs4)cc3)c2C)cc(OC)c1C=O` (stereo not drawn), the growth (10 µM unless noted) is -36.5% (active).

In the case of `N#Cc1c(-c2ccccc2)cc(-c2ccccc2)n(CCCC(=O)NO)c1=O`, the growth (10 µM unless noted) is 33.3%.

Regarding `Cc1cccc(N=Nc2cccc(C)c2)c1`, the growth (10 µM unless noted) was 108%.

As for `Cc1ccc(N2CCN(C(C)C(N)=O)CC2)cc1` (stereo not drawn), for the setting “10 µM unless noted”, the growth was 109%.

Turning to `O=C(C=C=Nc1ccccc1)C(=O)N=C=Cc1ccccc1`, the growth (10 µM unless noted) is 22%.

With `O=C(CC1Sc2ccccc2NC1=O)NNc1ccc(F)cc1` (stereo not drawn), the growth (10 µM unless noted) is 92.7%.

As for `C/C(=C(/c1ccc(O)cc1)c1ccc(OCCN2CCCC2)cc1)c1ccccc1`, the growth (10 µM unless noted) was 34.7%.

As to `CCN(Cc1ccccc1)c1ccc(/C=C2\COc3ccccc3C2=O)cc1`, the growth was 118% (10 µM) and 7.2% (active) (100 µM).

For the compound `COc1ccc(-c2cscc2N)cc1`, the growth reads like this: (10 µM) 96.4%; (100 µM) 38.7%.

Regarding `O=c1ccn(C2CC(O)C(COC(c3ccccc3)(c3ccccc3)c3ccccc3)O2)c(=O)[nH]1` (stereo not drawn), the growth reads like this: (10 µM) 101%; (100 µM) 41.5%.

The values are drawn from PubChem BioAssay (NCI).
